Compound activity from PubChem.
TDP1 cell CPT: qHTS for Inhibitors of human tyrosyl-DNA phosphodiesterase 1 (TDP1): qHTS in cells in presence of CPT; chicken DT40 Tdp1-/-;hTDP1 cells + 20 nM CPT, ATP luminescence, 48 h; Potency, µM (doses to about 46.2 µM), without a hit: at the highest dose activity change, negative = growth inhibition, usual class: inhibitors; 12% of 420,000 active; note: potency is the fitted concentration of half-maximal effect; % is set by controls: 0 for no effect and ±100 for the full control effect; nearly all actives have a fitted effect of over 55% in size
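Chicken DT40 Tdp1-/- cells stably complemented with human TDP1 were seeded at 400 cells/well in medium containing 20 nM camptothecin, exposed to pin-transferred compounds, and grown at 37 °C for at least 48 hr. Viability was read as ATP luminescence.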
IL-1B inflam inh: qHTS for Inhibitors of Inflammasome Signaling: IL-1-beta AlphaLISA Primary Screen. THP-1 LPS/ATP IL-1B secretion, AlphaLISA, 16 h; active compounds read low. 4.7% of 360,000 active. activity change, % at 57.5 µM; in the data active = activity change below about -50%; inconclusive = mostly about -30% to -49%; note: % is set by controls: 0 for no effect and ±100 for the full control effect
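THP-1 cells pretreated 1 hr with compounds (up to 57.5 uM final), then stimulated with LPS (250 ng/mL final) plus ATP (1.25 mM final); secreted IL-1B measured by AlphaLISA after 16 hr, decreased signal indicating inhibition.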
TDP1 block: qHTS Assay for Inhibitors of Tyrosyl-DNA Phosphodiesterase (TDP1) | Tyrosyl-DNA phosphodiesterase 1 (Homo sapiens), Q9NUW8 | Potency, µM (titrated, usually from 130 µM), for the others: at the top dose activity change, negative = inhibition, usual class: inhibitors | 0.28% of 350,000 active | recombinant TDP1, AlphaScreen DNA substrate cleavage; note: potency is the fitted concentration of half-maximal effect; % is set by controls: 0 for no effect and ±100 for the full control effect; nearly all actives have a fitted effect of over 40% in size
Target sequence (Q9NUW8 whole entry, looked up): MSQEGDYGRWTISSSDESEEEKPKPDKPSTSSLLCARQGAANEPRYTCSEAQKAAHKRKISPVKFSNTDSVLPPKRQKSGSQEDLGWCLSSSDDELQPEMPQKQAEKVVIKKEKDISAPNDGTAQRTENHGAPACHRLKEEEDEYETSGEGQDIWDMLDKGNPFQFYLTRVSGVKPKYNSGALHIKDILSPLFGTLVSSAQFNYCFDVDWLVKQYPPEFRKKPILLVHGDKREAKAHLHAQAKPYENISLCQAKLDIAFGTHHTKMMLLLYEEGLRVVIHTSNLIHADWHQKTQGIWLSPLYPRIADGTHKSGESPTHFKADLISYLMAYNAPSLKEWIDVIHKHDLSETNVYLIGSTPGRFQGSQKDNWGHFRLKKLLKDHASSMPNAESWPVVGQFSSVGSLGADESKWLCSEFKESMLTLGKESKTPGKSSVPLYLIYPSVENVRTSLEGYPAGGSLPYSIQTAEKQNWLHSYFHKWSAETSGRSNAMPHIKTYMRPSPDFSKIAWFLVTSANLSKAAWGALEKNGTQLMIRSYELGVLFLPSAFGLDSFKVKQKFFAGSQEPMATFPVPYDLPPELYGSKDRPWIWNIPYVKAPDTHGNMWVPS
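Recombinant E. coli-expressed Tdp1 (1 nM) preincubated with compound 15 min at RT, then 5'-biotin/3'-phosphotyrosine-FITC DNA substrate (15 nM) added for 5 min. AlphaScreen beads (10 ug/ml) added, 10 min RT; tyrosine-FITC cleavage read as signal loss.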
DT40 TDP1 no CPT: qHTS for Inhibitors of human tyrosyl-DNA phosphodiesterase 1 (TDP1): qHTS in cells in absence of CPT. 15% of 420,000 active. Potency, µM (highest dose often 46.2 µM), without a hit: at the top dose activity change, negative = growth inhibition, most hits filed as inhibitors. DT40 Tdp1-/- hTDP1 cells, no CPT, ATP luminescence, 48 h. AID 686978, 2013; note: potency is the fitted concentration of half-maximal effect; % is set by controls: 0 for no effect and ±100 for the full control effect; nearly all actives have a fitted effect of over 55% in size
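Chicken DT40 Tdp1-/- cells stably complemented with human TDP1 were seeded at 400 cells/well with DMSO in place of 20 nM camptothecin. After compound pinning, cells grew at least 48 hr at 37 °C; viability read by CellTiter-Glo luminescence.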
TGFb SMAD3 inh: qHTS for Inhibitors of TGF-b; HepG2 CAGA-GFP TGF-b/SMAD3 reporter, GFP fluorescence, 18 h; TGF-beta stimulated, 500 pg/mL final; Potency, µM (titrated, usually from 46.1 µM), without a hit: top-dose activity, negative = inhibition, usual class: inhibitors; 1.2% of 410,000 active; note: potency is the fitted concentration of half-maximal effect; % is set by controls: 0 for no effect and ±100 for the full control effect; nearly all actives have a fitted effect of over 65% in size
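First, reporter cells (HEPG2 CAGA-GFP) rested 2 h at 37 degrees C. Next, compounds were pinned in and TGF-beta added to 500 pg/mL final. After 18 h, GFP was imaged per cell and summed per well.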
HepG2 tox: qHTS for Inhibitors of TGF-b: Cytotox Counterscreen | HepG2 CAGA-GFP viability, ATP luminescence, 18 h | 0.76% of 410,000 active | Potency, µM (titrated, usually from 46.1 µM), for the others: top-dose activity change, negative = cytotoxicity, hits mostly cytotoxic; note: potency is the fitted concentration of half-maximal effect
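HepG2 CAGA-GFP cells (1000/well, DMEM with 1% FBS) received compound, then TGF-beta at 500 pg/mL final, and were incubated 18 hours at 37 degrees C. Viability was read by CellTiter-Glo luminescence. Media-only wells were set as complete cell-killing and DMSO as no toxicity.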
* marks the source's active call; other numbers are inactive results; ? = inconclusive; / = no result given; ! = not confirmed by another sample; [ ] = dose if it differs, or a comment. In the library only some 18% were active in any assay of this set; here they are far more common. Unless noted, calls come from the whole dose curve; as a rule, active = well fitted curve in the direction sought with a large enough effect; inconclusive = small, poorly fitted or top-dose-only effect, or another doubt; inactive = no such curve, though single readings can be large; an effect the other way counts as inactive or inconclusive.

SMILES	TDP1 cell CPT	IL-1B inflam inh	TDP1 block	DT40 TDP1 no CPT	TGFb SMAD3 inh	HepG2 tox
Cn1nc([N+](=O)[O-])nc1Oc1ccccc1F	-2%	-2	3%	-6%	-4%	-7%
CCc1ccc(NC(=O)C2CCN(S(=O)(=O)c3cccs3)CC2)cc1	?	-80*	-4%	?	-10%	-33%
CCCCC(CC)C(=O)Nc1cc(C(=O)NCCC)ccc1N1CCC2(CC1)CC(c1cccc(Br)c1)=NO2 (configuration not stated)	-12%	11	1%	-21%	11%	0%
O=C(NNC1=C(C(=O)C(F)(F)F)CCC1)c1ccccc1Cl	1.3µM*	67	7%	1µM*	-1%	-39%
CCN(CC)CCNC(=O)c1ccc2c(=O)n3nc(Nc4ccccc4)sc3nc2c1	5.8µM*	/	-1%	4.6µM*	-7%	-33%
O=C(NCC(c1ccco1)N1CCc2ccccc2C1)c1ccc([N+](=O)[O-])cc1 (configuration not stated)	?	3	0%	23µM*	?	-2%
CC(=O)N1CCN(C(=S)c2ccc(N(C)C)cc2)CC1	-14%	-9	-4%	-1%	-16%	-52%
O=C(NC1CCCCC1)OCCN1CCN(Cc2ccccc2)CCC1=O	/	/	3%	/	/	/
Cc1nc(SC2CC(=O)N(c3ccccc3)C2=O)n[nH]1 (configuration not stated)	1.5µM*	-23	5%	5.2µM*	-9%	0%
COCCOC(=O)N1CCCCC1c1cc(C(=O)NCc2ccc(Cl)c(Cl)c2)no1 (configuration not stated)	15µM*	-15	/	?	?	-7%
C[C@H]1CN([C@@H](C)CO)C(=O)CCCn2cc(nn2)CO[C@@H]1CN(C)C(=O)Nc1ccc(N2CCCCC2)cc1	-3%	0	/	23%	12%	-3%
O=C(c1ccc(Cl)cc1)N1CCC2CC1c1cc(-c3ccccc3)ccc12 (configuration not stated)	16µM*	-18	/	-23%	20µM*	-17%
CC1COCC(C)N1C1=C(Cl)C(=O)c2ccccc2C1=O (configuration not stated)	0.65µM*	?	/	1.5µM*	?	-7%
c1cncc(CNc2ncnc3sc4c(c23)CCC4)c1	?	16	3%	?	-2%	-22%
Cc1ccc(NC(=S)NC2CCN(Cc3ccccc3)CC2)cc1C	?	-20	5%	26µM*	3%	-2%
O=C(CSc1nccc(=O)[nH]1)Nc1cccc2ccccc12	23%	32	/	-2%	-12%	-4%
Cc1cc(C)n(-c2nc(NCCO)c3c4c(sc3n2)CCCC4)n1	?	-5	5%	?	?	5%
CCCOc1ccc(CC(=O)NCCc2ccccc2)cc1OC	-9%	18	/	2%	-18%	-27%
S=C(Nc1ccccc1Cl)NC1CCN(Cc2ccccc2)CC1	21µM*	-7	-5%	18µM*	-34%	-41%
Cc1ccc(C(=O)NCC(=O)NCC(=O)OCC(=O)c2ccc([N+](=O)[O-])cc2)cc1	23µM*	-19	1%	23µM*	?	8%
Cc1ccc(C2CCN(C(=S)Nc3cccc(C)c3)C2)cc1 (configuration not stated)	?	10	3%	18µM*	?	-46%
COc1cc2cc(CN(CCN3CCCC3)C(=O)Nc3ccc(F)cc3)c(=O)[nH]c2cc1OC	?	?	1%	?	-7%	-21%
CCN(CC)c1ccc(NC(=O)Nc2ccc(C(C)=O)cc2)cc1	-30%	-12	6%	?	8%	-52%
COc1ccc(-n2nc([N+](=O)[O-])c(=NCCC3=CCCCC3)n2O)cc1	21µM*	-55*	9%	?	-12%	-20%
Cc1cccc(NC(=S)N2CCC(c3nc4ccccc4o3)CC2)c1	?	-6	0%	29µM*	?	-19%
SMILES	TDP1 cell CPT	IL-1B inflam inh	TDP1 block	DT40 TDP1 no CPT	TGFb SMAD3 inh	HepG2 tox
Nc1nccc2c1ncn2C1OC(CO)C(O)C1O (configuration not stated)	7.3µM*	?	/	5.8µM*	1%	-8%
COc1cc(NC(=O)CCc2c(C)nc3c(c(C)nn3-c3ccccc3)c2C)cc(OC)c1OC	15µM*	/	5%	12µM*	10%	1%
CCOc1ccc(CCNc2nc3c(-c4ccc(C)cc4)nnn3c3ccccc23)cc1OCC	0%	/	-1%	?	-28%	5%
O=C(O)c1ccccc1C(=O)N1CCN(Cc2ccc3c(c2)OCO3)CC1	10%	29	/	24%	23%	-1%
CCCN1CCC(=O)N(C(CSc2ccc(C)cc2)CC(C)C)CC1 (configuration not stated)	/	/	10%	/	?	-19%
COc1cccc(CNC(=O)CN2C(=O)COc3ccc(S(=O)(=O)Nc4ccccc4)cc32)c1	?	/	0%	-29%	-7%	-7%
Cc1ccc(CN2CCC(C3(c4ccccn4)NC(=O)N(CC4CCCO4)C3=O)CC2)cc1C (configuration not stated)	9%	/	/	-17%	/	/
CCN1CCN(C(=O)C2CCN(Cc3cc(Cl)ccc3O)CC2)CC1	-7%	-77*	-8%	-5%	0%	-29%
O=c1c(NCCc2ccc(Cl)cc2)c(-c2ccccc2)c1=O	-24%	-11	/	-2%	-3%	-5%
Cc1ccc(-c2csc(/C(C#N)=C/c3ccccc3Cl)n2)cc1	1%	/	1%[12.3 µM]	6%	-6%	-28%
CN(Cc1ccccc1)c1ccc2nnc(-c3ccccc3)n2n1	?	-26	7%	?	-1%	-15%
